# Reference: the supplement of paper PMC10849652
# Of roughly 7,900 targets only a part is listed; those with a hit were picked by preference. About 0.6% of all pairs of compound and target were hits. Values without a mark were called inactive.
# What was measured:
# Test in all cases: log2 fold change, soluble protein after heating vs DMSO (PISA); higher = thermal stabilisation; K562 cells, 10 uM, 30 min; active = over 0.2 and 3.5 SD of the protein, either way, in both replicates (recomputed)
# [1] = compound: CC[C@@H]1C(=O)N(C)c2cnc(Nc3ccc(C(=O)NC4CCN(C)CC4)cc3OC)nc2N1C1CCCC1
# Summary of the method: (§1)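 Values are thermal stability changes relative to control samples and are taken from duplicates. They are stated as log2 fold changes. Before quantification by TMTpro 16plex LC-MS/MS with equalised channel sums, K562 cells at 2×10^6 cells/mL were treated with 10 μM compound for 30 min, heated in aliquots for 3 min across 48°C-58°C, pooled, extracted in PBS with 0.5% NP-40 at 4°C, and centrifuged at 21,000xg for 90 min to give the soluble supernatant.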
# volasertib = compound: CC[C@@H]1C(=O)N(C)c2cnc(Nc3ccc(C(=O)N[C@H]4CC[C@H](N5CCN(CC6CC6)CC5)CC4)cc3OC)nc2N1C(C)C [volasertib]
# Summary of the method: as §1
# [2] = compound: CC[C@H](C)N1C=C(C2=C(C=C(C=C21)C3=CN=C(C=C3)N4CCNCC4)C(=O)NCC5=C(C=C(NC5=O)C)C)C
# Summary of the method: as §1
# epoxomicin = compound: CC[C@H](C)[C@@H](C(=O)N[C@@H]([C@@H](C)O)C(=O)N[C@@H](CC(C)C)C(=O)[C@]1(CO1)C)NC(=O)[C@H]([C@@H](C)CC)N(C)C(=O)C [epoxomicin]
# Summary of the method: as §1
# [3] = compound: CCn1c(C(=O)N(C2CC2)C2CC2)cc2c3c(ncn3C)c(Nc3cc(C)n(C)n3)nc21
# Summary of the method: as §1
# [4] = compound: CCn1cc(-c2ccnc3[nH]c(-c4cccc(CN(C)C)c4)cc23)c(-c2ccc(NC(=O)N(C)C)cc2)n1
# Summary of the method: as §1
# [5] = compound: CN(C)CC(=O)Nc1ccc2[nH]c(=O)c3ccccc3c2c1
# Summary of the method: as §1
# rosiglitazone = compound: CN(CCOC1=CC=C(C=C1)C[C@H]2C(=O)NC(=O)S2)C3=CC=CC=N3 (racemic) [rosiglitazone]
# Summary of the method: as §1
# [6] = compound: CN1C2=C(C3=C1C(=O)N(N=C3)CC4=CC(=CC=C4)N)SC(=C2)S(=O)C
# Summary of the method: as §1
# [7] = compound: CN1CCC(CNc2ccc3ncc(-c4cccc(OC(F)(F)F)c4)n3n2)CC1
# Summary of the method: as §1
# saracatinib = compound: CN1CCN(CCOc2cc(OC3CCOCC3)c3c(Nc4c(Cl)ccc5c4OCO5)ncnc3c2)CC1 [saracatinib]
# Summary of the method: as §1
# sotrastaurin = compound: CN1CCN(c2nc(C3=C(c4c[nH]c5ccccc45)C(=O)NC3=O)c3ccccc3n2)CC1 [sotrastaurin]
# Summary of the method: as §1
# alvocidib = compound: CN1CC[C@H](c2c(O)cc(O)c3c(=O)cc(-c4ccccc4Cl)oc23)[C@H](O)C1 [alvocidib]
# Summary of the method: as §1
# Tubastatin A = compound: CN1CCc2c(c3ccccc3n2Cc2ccc(C(=O)NO)cc2)C1 [Tubastatin A]
# Summary of the method: as §1
# [8] = compound: CNC(=O)C1=CC=CC=C1NC2=NC(=NC=C2Cl)NC3=C(C=C(C=C3)N4CCOCC4)OC
# Summary of the method: as §1
# defactinib = compound: CNC(=O)c1ccc(Nc2ncc(C(F)(F)F)c(NCc3nccnc3N(C)S(C)(=O)=O)n2)cc1 [defactinib]
# Summary of the method: as §1
# rucaparib = compound: CNCc1ccc(-c2[nH]c3cc(F)cc4c3c2CCNC4=O)cc1 [rucaparib]
# Summary of the method: as §1
# [9] = compound: CNc1nc(-c2ccc3c(N)n[nH]c3c2)cc(N2C[C@@H](C(=O)NC3CCCCC3)CC[C@H]2C)n1
# Summary of the method: as §1
# encorafenib = compound: COC(=O)N[C@@H](C)CNc1nccc(-c2cn(C(C)C)nc2-c2cc(Cl)cc(NS(C)(=O)=O)c2F)n1 [encorafenib]
# Summary of the method: as §1
# [10] = compound: COC(=O)[C@H](CCSC)NC(=O)C1=C(C=C(C=C1)NC[C@H](CS)N)C2=CC=CC=C2
# Summary of the method: as §1
# Sequence of UniProt Q9Y2Y1 (Q9Y2Y1 whole entry, looked up): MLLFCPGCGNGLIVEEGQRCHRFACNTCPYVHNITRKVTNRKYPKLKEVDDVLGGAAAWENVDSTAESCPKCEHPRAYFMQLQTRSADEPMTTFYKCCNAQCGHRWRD
# Sequence of UniProt O60256 (O60256 whole entry, looked up): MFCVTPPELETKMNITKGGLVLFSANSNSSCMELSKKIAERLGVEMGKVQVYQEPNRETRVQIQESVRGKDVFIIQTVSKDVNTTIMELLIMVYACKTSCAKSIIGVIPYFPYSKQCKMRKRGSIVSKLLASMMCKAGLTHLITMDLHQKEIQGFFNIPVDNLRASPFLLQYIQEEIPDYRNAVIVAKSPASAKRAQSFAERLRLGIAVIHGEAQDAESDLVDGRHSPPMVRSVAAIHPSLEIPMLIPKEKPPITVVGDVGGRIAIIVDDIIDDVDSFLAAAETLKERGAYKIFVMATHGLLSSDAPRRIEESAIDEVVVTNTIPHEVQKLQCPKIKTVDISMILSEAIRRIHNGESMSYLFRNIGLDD
# Sequence of UniProt P53801 (P53801 whole entry, looked up): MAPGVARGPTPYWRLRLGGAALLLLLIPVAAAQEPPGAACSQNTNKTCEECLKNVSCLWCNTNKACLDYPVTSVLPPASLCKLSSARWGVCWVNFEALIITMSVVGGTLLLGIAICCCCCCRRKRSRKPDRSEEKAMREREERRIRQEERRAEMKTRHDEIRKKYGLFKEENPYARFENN
# Sequence of UniProt P13861 (P13861 whole entry, looked up): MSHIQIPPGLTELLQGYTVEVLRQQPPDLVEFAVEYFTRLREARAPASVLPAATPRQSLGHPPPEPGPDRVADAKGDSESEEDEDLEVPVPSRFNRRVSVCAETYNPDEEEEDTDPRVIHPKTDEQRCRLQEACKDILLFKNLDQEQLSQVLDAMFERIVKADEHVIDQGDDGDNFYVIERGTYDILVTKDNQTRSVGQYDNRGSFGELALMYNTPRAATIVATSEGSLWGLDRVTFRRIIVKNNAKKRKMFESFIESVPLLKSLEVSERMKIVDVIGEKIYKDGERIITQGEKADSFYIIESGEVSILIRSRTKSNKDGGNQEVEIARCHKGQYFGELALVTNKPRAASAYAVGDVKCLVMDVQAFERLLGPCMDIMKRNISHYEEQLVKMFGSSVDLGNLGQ
# Sequence of UniProt Q15172 (Q15172 whole entry, looked up): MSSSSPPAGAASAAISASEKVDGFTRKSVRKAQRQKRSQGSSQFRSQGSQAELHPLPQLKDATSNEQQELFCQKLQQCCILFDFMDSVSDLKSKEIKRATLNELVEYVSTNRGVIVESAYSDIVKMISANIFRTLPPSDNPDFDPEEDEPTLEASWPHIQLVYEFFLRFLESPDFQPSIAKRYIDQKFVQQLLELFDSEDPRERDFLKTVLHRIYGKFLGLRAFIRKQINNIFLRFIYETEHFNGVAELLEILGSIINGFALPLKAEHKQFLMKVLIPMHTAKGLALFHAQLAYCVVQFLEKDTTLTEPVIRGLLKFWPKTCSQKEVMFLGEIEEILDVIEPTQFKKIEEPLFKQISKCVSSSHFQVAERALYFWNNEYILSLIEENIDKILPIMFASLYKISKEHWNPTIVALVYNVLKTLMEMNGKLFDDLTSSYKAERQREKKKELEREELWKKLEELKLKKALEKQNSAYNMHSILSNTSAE
# Sequence of UniProt Q16537 (Q16537 whole entry, looked up): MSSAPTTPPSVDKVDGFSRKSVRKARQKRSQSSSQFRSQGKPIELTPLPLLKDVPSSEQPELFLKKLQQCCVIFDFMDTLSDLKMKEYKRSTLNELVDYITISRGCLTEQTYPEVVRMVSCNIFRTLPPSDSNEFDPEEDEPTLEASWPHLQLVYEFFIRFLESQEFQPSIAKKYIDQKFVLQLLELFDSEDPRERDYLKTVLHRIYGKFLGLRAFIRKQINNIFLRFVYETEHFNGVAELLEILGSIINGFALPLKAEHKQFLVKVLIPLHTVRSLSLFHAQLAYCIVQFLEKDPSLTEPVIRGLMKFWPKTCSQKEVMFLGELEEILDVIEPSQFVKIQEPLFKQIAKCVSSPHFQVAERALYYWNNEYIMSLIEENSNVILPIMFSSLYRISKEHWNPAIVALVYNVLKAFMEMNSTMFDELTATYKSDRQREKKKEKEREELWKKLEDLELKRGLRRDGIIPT
# Sequence of UniProt Q08752 (Q08752 whole entry, looked up): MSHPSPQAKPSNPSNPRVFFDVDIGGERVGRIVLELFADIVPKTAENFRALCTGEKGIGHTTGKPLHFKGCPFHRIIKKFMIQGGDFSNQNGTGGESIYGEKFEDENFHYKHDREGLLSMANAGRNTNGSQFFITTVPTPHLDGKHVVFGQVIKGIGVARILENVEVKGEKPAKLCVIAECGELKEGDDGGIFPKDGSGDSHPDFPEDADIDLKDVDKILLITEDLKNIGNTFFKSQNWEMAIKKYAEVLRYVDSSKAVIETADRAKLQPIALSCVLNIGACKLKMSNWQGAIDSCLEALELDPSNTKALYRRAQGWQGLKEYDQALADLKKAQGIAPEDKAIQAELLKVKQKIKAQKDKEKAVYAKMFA
Target,log2 fold change [1],log2 fold change (volasertib),log2 fold change [2],log2 fold change (epoxomicin),log2 fold change [3],log2 fold change [4],log2 fold change [5],log2 fold change (rosiglitazone),log2 fold change [6],log2 fold change [7],log2 fold change (saracatinib),log2 fold change (sotrastaurin),log2 fold change (alvocidib),log2 fold change (Tubastatin A),log2 fold change [8],log2 fold change (defactinib),log2 fold change (rucaparib),log2 fold change [9],log2 fold change (encorafenib),log2 fold change [10]
POLR3K (UniProt Q9Y2Y1),-0.077,0.056,-0.018,0.067,-0.061,0.038,-0.048,-0.045,-0.012,-0.01,0.052,-0.049,0.038,0.044,-0.035,-0.086,0.089,-0.098,-0.019,0.015
PPP2R5E (UniProt Q16537),-0.259 (active),-0.404 (active),-0.025,-0.034,-0.009,-0.165,0.018,0.099,-0.048,-0.99 (active),-0.077,0.012,-0.069,0.005,0.083,-0.025,-0.008,0.074,0.021,-0.017
PRKAR2A (UniProt P13861),0.03,-0.024,0.046,-0.031,-0.007,-0.033,0.047,0.011,0.077,0.023,0.034,-0.121,-0.023,-0.029,0.027,-0.02,-0.015,-0.04,0.017,-0.015
PPP2R5A (UniProt Q15172),-0.099,-0.295 (active),0.097,0.067,0.012,-0.046,0.072,0.112,-0.049,-0.305 (active),-0.03,-0.043,-0.089,0.042,0.01,-0.037,0.053,0.032,0.063,-0.03
PRPSAP2 (UniProt O60256),0.07,0.056,-0.043,-0.008,-0.013,-0.088,-0.02,0.008,-0.041,0.159,0.011,0.084,0.003,-0.018,-0.017,0.01,-0.014,0.03,-0.004,-0.012
POLR2I (UniProt P36954),0.209,0.232,0.055,0.007,0.017,-0.208,-0.107,-0.107,-0.009,0.202,0.134,0.033,0.371,-0.266,0.009,0.141,0.162,0.02,0.015,0.023
PPID (UniProt Q08752),-0.076,-0.366 (active),0.132,0.026,-0.046,-0.058,0.087,0.062,-0.015,-0.173,-0.137,-0.178,-0.069,0.051,0.044,-0.101,0.135,0.042,0.142,-0.052
PTTG1IP (UniProt P53801),-0.223,-0.05,-0.154,-0.017,-0.176,-0.01,-0.041,0.011,0.009,-0.771 (active),0.021,-0.03,0.004,-0.085,0.062,-0.011,0.013,-0.246,-0.052,0.129
